In PubChem BioAssay:
Unmarked numbers belong to inactive results. Activity calls are given as the source filed them.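 Rule for the calls, unless noted: active = mean inhibition over 43.08%, the solvent-only control mean plus 3 SD; inactive = the rest.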

What follows are compounds tested against Nuclear receptor coactivator 3 (Homo sapiens) (UniProt Q9Y6Q9) (assay: NCOA3 GAL4-fusion reporter inhibition – cell-based, luminescence, quadruplicate, confirmation (AID 588792;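 note: 0% = DMSO treated cells and 100% = gossypol at 36 µM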)). Details: HEK293 GAL4-SRC3 luciferase reporter, at 3.6 µM, active compounds read high.
Nuclear receptor coactivator 3 (Homo sapiens), sequence (Q9Y6Q9 whole entry, looked up, the tested form may be a part): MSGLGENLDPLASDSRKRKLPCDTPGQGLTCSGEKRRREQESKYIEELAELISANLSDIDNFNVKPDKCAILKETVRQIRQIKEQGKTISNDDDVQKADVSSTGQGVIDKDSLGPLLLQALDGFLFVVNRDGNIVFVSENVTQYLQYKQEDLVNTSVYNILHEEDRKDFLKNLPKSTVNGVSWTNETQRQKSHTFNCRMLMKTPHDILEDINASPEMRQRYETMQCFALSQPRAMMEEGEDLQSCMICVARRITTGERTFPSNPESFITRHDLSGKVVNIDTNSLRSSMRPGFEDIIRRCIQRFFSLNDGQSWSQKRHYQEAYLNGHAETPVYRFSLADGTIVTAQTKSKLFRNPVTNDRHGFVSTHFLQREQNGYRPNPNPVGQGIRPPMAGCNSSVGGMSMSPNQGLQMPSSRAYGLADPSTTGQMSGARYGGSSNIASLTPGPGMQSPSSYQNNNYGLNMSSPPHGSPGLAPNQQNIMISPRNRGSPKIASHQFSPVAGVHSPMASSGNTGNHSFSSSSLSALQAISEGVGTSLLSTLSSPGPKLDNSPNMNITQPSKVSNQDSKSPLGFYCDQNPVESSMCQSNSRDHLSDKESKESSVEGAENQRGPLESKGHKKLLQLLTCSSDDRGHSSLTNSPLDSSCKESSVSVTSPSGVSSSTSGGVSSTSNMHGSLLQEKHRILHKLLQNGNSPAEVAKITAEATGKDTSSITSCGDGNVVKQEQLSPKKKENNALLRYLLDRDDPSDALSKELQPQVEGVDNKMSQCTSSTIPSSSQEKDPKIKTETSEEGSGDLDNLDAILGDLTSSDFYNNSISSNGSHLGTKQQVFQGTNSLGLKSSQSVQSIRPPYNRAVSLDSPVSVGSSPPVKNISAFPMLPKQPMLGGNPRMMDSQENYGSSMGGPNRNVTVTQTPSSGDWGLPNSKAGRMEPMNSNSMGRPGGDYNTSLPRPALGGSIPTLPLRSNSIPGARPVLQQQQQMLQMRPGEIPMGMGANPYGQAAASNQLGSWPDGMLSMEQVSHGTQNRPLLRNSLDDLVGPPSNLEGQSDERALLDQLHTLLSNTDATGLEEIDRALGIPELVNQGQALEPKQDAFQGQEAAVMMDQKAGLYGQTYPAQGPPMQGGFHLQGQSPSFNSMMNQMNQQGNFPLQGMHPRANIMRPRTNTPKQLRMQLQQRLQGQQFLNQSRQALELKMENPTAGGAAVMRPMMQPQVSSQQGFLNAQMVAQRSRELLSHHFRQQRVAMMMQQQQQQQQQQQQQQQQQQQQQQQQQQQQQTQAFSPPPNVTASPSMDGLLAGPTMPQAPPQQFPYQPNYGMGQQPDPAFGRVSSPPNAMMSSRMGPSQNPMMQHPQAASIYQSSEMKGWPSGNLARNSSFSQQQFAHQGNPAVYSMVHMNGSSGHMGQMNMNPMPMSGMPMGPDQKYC

Question: Cc1[nH]nc(-c2ccc(O)cc2O)c1Oc1ccccc1 was tested. Which inhibition did it give?
Answer: 3.77%

Question: With CCOc1cc(C(=O)N2CCC(CC3CC(c4ccc(Cl)cc4)=NO3)(C(=O)NCC3CCCCC3)CC2)cc(OCC)c1OCC (stereo not given) as the compound, how does the inhibition read?
Answer: 6.12%

Question: With c1ccc(NNC2=NCCCCC2)cc1 as the compound, how does the inhibition read?
Answer: 1.28%

Question: Which inhibition does the source give for Clc1ccc(SCc2cc(N3CCOCC3)nc(-c3ccccn3)n2)cc1 here?
Answer: -5.99%

Question: For CCCC(=O)NC(c1ccc(C(C)C)cc1)c1ccc2cccnc2c1O (stereo not given), which inhibition is on record?
Answer: 74.5% (active)

Question: Which inhibition does the source give for COc1ccc(C(CC(=O)O)NC(=O)OC(C)(C)C)cc1 (stereo not given) here?
Answer: 4.59%

Question: With CCn1cc(C(=O)NCc2ccccn2)c(=O)c2cc(F)c(N3CCN(C)CC3)cc21 as the compound, how does the inhibition read?
Answer: -0.49%

Question: How did the inhibition turn out when Cc1cccc(OC(=O)NCCOC(=O)N(O)c2ccc(Cl)cc2)c1 was run?
Answer: 4.94%

Question: How did the inhibition turn out when O=C(C[n+]1ccccc1)NNc1ccccc1 was run?
Answer: 33.2%

Question: With CC(=O)c1c(C)[nH]c(C(=O)OCC(=O)Nc2ccc(C)cc2[N+](=O)[O-])c1C as the compound, how does the inhibition read?
Answer: 32.4%

Question: Which inhibition does the source give for CC(C)[C@@H]1CC[C@@H](C)C[C@H]1OC(=O)C[n+]1cc(-c2ccc(Cl)cc2)n2c1CCCCC2 here?
Answer: 10.3%

Question: How did the inhibition turn out when O=C(NCC1CCCO1)c1cccc2c1C(=O)c1ccc(N3CCC(Cc4ccccc4)CC3)cc1S2(=O)=O (stereo not given) was run?
Answer: -2.13%

Question: For Cc1ccc(-c2c[n+]3c(n2-c2ccccc2)SCC3)cc1, which inhibition is on record?
Answer: 8.17%

Question: For Cc1ccc(S(=O)(=O)C(C#N)c2nc3ccccc3nc2N2CCN(C)CC2)cc1 (stereo not given), which inhibition is on record?
Answer: 19.1%

Question: With CCCCn1c(/N=C/c2ccc(N(C)C)cc2)nc2ccccc21 as the compound, how does the inhibition read?
Answer: -1.05%

Question: How did the inhibition turn out when O=S(=O)(c1ccccc1)c1nc(Nc2cccc(O)c2)sc1Cl was run?
Answer: -4.35%

Question: Which inhibition does the source give for Cc1ccc(-c2c[n+](Cc3ccc(Cl)c(Cl)c3)c3n2CCC3)cc1 here?
Answer: 17.6%

Question: How did the inhibition turn out when CC1(C)CC2(CC(c3ccccc3F)c3cc(Cl)c(O)cc3O2)NC(=S)N1 (stereo not given) was run?
Answer: 16.6%

Question: For O=C(N/N=C/c1cc(Cl)ccc1O)c1cccnc1, which inhibition is on record?
Answer: 15.7%

Question: With COc1cc(NC(=O)c2cc3ccccc3cc2OC)ccc1NC(=O)c1cccs1 as the compound, how does the inhibition read?
Answer: 4.37%

Question: Which inhibition does the source give for CCOc1ccc(S(=O)(=O)N2CCN(C(=O)COc3ccc(Br)cc3)CC2)cc1 here?
Answer: 14.4%

Question: How did the inhibition turn out when Cc1cccc(Nc2nc(-c3c(C)nc4ccccn34)cs2)c1 was run?
Answer: 19.1%

Question: With CCN1C/C(=C/c2ccc(N3CCOCC3)cc2)C(=O)/C(=C/c2ccc(N3CCOCC3)cc2)C1 as the compound, how does the inhibition read?
Answer: 40.8%

Question: With Cc1ccc(/C=C/C(O)=C2/C(=O)N(C)C3(C)CC2c2ccccc2O3)cc1 (stereo not given) as the compound, how does the inhibition read?
Answer: 20.3%

Question: How did the inhibition turn out when CC1CC(C)CN(c2nc(NCc3ccco3)nc(N)c2[N+](=O)[O-])C1 (stereo not given) was run?
Answer: 9.73%

Question: Which inhibition does the source give for O=C(N/N=C/c1c(O)ccc2ccccc12)c1ccc(CO)nc1 here?
Answer: 26.3%

Question: O=C(c1cc2sccc2n1Cc1ccccc1)N1CCN(c2nc3ccccc3s2)CC1 was tested. Which inhibition did it give?
Answer: 2.32%

Question: For c1ccc(-n2nnnc2NCCCN2CCOCC2)cc1, which inhibition is on record?
Answer: -14.3%

Question: With c1cncc(CNc2ncnc3sc4c(c23)CCC4)c1 as the compound, how does the inhibition read?
Answer: 23.1%

Question: Cc1[nH]n(C)c(=O)c1N=Nc1ccc(S(C)(=O)=O)cc1 was tested. Which inhibition did it give?
Answer: 8.44%

Question: Which inhibition does the source give for Cn1c(SCC(=O)Nc2ccc(Cl)cc2)nc(O)cc1=O here?
Answer: -1.75%

Question: For COc1ccc(Cl)cc1NC(=O)CN(C)CC(=O)Nc1c(C)n(C)n(-c2ccccc2)c1=O, which inhibition is on record?
Answer: 14.8%

Question: How did the inhibition turn out when CC(=O)c1cc(CC=C(C)C)c(O)c(CC=C(C)C)c1O was run?
Answer: 4.99%

Question: With COc1ccccc1NS(=O)(=O)c1cc(NC(=O)c2[nH]c(C)c(C(C)=O)c2C)ccc1N1CCOCC1 as the compound, how does the inhibition read?
Answer: 15.5%

Question: CCOC1=C2CN(S(=O)(=O)c3ccc(C)cc3)[C@H](c3ccc(CC)cc3)C[C@@H]2N(S(=O)(=O)c2ccc(C)cc2)[C@H](c2ccccc2)C1 was tested. Which inhibition did it give?
Answer: 10.9%

Question: How did the inhibition turn out when CCOc1ccc(/C=C/C(O)=C2/C(=O)NC3(C)CC2c2ccccc2O3)cc1OC (stereo not given) was run?
Answer: 25.5%

Question: CCc1c(C)nc2ncnn2c1NCCc1ccc(Cl)cc1 was tested. Which inhibition did it give?
Answer: 23.3%

Question: With Cn1nnnc1Sc1ncnc2scc(-c3ccccc3)c12 as the compound, how does the inhibition read?
Answer: -4.36%

Question: COc1ccccc1N1CCN(C(=O)CSc2nnc3n2C(C)(C)Cc2ccccc2-3)CC1 was tested. Which inhibition did it give?
Answer: -10.1%

Question: CC(=O)Nc1ccc(S(=O)(=O)Oc2ccccc2N2CCCCC2)cc1 was tested. Which inhibition did it give?
Answer: -3.48%

These compounds were tested on transactivating tegument protein VP16 (Human herpesvirus 1), Gal4-VP16 luciferase reporter (assay: repression of VP16-driven luciferase reporter – cell-based, luminescence, high throughput, counter-screen for SRC3 inhibitor project (AID 588794; in the data active = inhibition above about 30%)). Details: mammalian cells, at 3.6 µM, active compounds read high.

Question: With Cc1[nH]nc(-c2ccc(O)cc2O)c1Oc1ccccc1 as the compound, how does the inhibition read?
Answer: 10.3%

Question: CCOc1cc(C(=O)N2CCC(CC3CC(c4ccc(Cl)cc4)=NO3)(C(=O)NCC3CCCCC3)CC2)cc(OCC)c1OCC (stereo not given) was tested. Which inhibition did it give?
Answer: 7.56%

Question: c1ccc(NNC2=NCCCCC2)cc1 was tested. Which inhibition did it give?
Answer: -9.77%

Question: Which inhibition does the source give for Clc1ccc(SCc2cc(N3CCOCC3)nc(-c3ccccn3)n2)cc1 here?
Answer: 1.33%

Question: Which inhibition does the source give for CCCC(=O)NC(c1ccc(C(C)C)cc1)c1ccc2cccnc2c1O (stereo not given) here?
Answer: 73.2% (active)

Question: Which inhibition does the source give for COc1ccc(C(CC(=O)O)NC(=O)OC(C)(C)C)cc1 (stereo not given) here?
Answer: 3.31%

Question: CCn1cc(C(=O)NCc2ccccn2)c(=O)c2cc(F)c(N3CCN(C)CC3)cc21 was tested. Which inhibition did it give?
Answer: 3.18%

Question: How did the inhibition turn out when Cc1cccc(OC(=O)NCCOC(=O)N(O)c2ccc(Cl)cc2)c1 was run?
Answer: -5.77%

Question: For O=C(C[n+]1ccccc1)NNc1ccccc1, which inhibition is on record?
Answer: 47.4% (active)

Question: How did the inhibition turn out when CC(=O)c1c(C)[nH]c(C(=O)OCC(=O)Nc2ccc(C)cc2[N+](=O)[O-])c1C was run?
Answer: 52.8% (active)

Question: With CC(C)[C@@H]1CC[C@@H](C)C[C@H]1OC(=O)C[n+]1cc(-c2ccc(Cl)cc2)n2c1CCCCC2 as the compound, how does the inhibition read?
Answer: 20.6%

Question: For O=C(NCC1CCCO1)c1cccc2c1C(=O)c1ccc(N3CCC(Cc4ccccc4)CC3)cc1S2(=O)=O (stereo not given), which inhibition is on record?
Answer: 10.6%

Question: With Cc1ccc(-c2c[n+]3c(n2-c2ccccc2)SCC3)cc1 as the compound, how does the inhibition read?
Answer: 24.7%

Question: Which inhibition does the source give for Cc1ccc(S(=O)(=O)C(C#N)c2nc3ccccc3nc2N2CCN(C)CC2)cc1 (stereo not given) here?
Answer: -2.04%

Question: Which inhibition does the source give for CCCCn1c(/N=C/c2ccc(N(C)C)cc2)nc2ccccc21 here?
Answer: -4%

Question: How did the inhibition turn out when O=S(=O)(c1ccccc1)c1nc(Nc2cccc(O)c2)sc1Cl was run?
Answer: 0.89%

Question: Which inhibition does the source give for Cc1ccc(-c2c[n+](Cc3ccc(Cl)c(Cl)c3)c3n2CCC3)cc1 here?
Answer: 25.3%

Question: With CC1(C)CC2(CC(c3ccccc3F)c3cc(Cl)c(O)cc3O2)NC(=S)N1 (stereo not given) as the compound, how does the inhibition read?
Answer: 6.57%

Question: O=C(N/N=C/c1cc(Cl)ccc1O)c1cccnc1 was tested. Which inhibition did it give?
Answer: 41.4% (active)

Question: COc1cc(NC(=O)c2cc3ccccc3cc2OC)ccc1NC(=O)c1cccs1 was tested. Which inhibition did it give?
Answer: -1%

Question: CCOc1ccc(S(=O)(=O)N2CCN(C(=O)COc3ccc(Br)cc3)CC2)cc1 was tested. Which inhibition did it give?
Answer: 14.7%

Question: With Cc1cccc(Nc2nc(-c3c(C)nc4ccccn34)cs2)c1 as the compound, how does the inhibition read?
Answer: 24.4%

Question: Which inhibition does the source give for CCN1C/C(=C/c2ccc(N3CCOCC3)cc2)C(=O)/C(=C/c2ccc(N3CCOCC3)cc2)C1 here?
Answer: 22.6%

Question: For Cc1ccc(/C=C/C(O)=C2/C(=O)N(C)C3(C)CC2c2ccccc2O3)cc1 (stereo not given), which inhibition is on record?
Answer: 30.3% (active)

Question: Which inhibition does the source give for CC1CC(C)CN(c2nc(NCc3ccco3)nc(N)c2[N+](=O)[O-])C1 (stereo not given) here?
Answer: 9.4%

Question: How did the inhibition turn out when O=C(N/N=C/c1c(O)ccc2ccccc12)c1ccc(CO)nc1 was run?
Answer: 41.3% (active)

Question: With O=C(c1cc2sccc2n1Cc1ccccc1)N1CCN(c2nc3ccccc3s2)CC1 as the compound, how does the inhibition read?
Answer: 35.9% (active)

Question: How did the inhibition turn out when c1ccc(-n2nnnc2NCCCN2CCOCC2)cc1 was run?
Answer: -8.35%

Question: c1cncc(CNc2ncnc3sc4c(c23)CCC4)c1 was tested. Which inhibition did it give?
Answer: 9.1%

Question: Cc1[nH]n(C)c(=O)c1N=Nc1ccc(S(C)(=O)=O)cc1 was tested. Which inhibition did it give?
Answer: -1.15%

Question: For Cn1c(SCC(=O)Nc2ccc(Cl)cc2)nc(O)cc1=O, which inhibition is on record?
Answer: -9.43%

Question: With COc1ccc(Cl)cc1NC(=O)CN(C)CC(=O)Nc1c(C)n(C)n(-c2ccccc2)c1=O as the compound, how does the inhibition read?
Answer: 4.85%

Question: How did the inhibition turn out when CC(=O)c1cc(CC=C(C)C)c(O)c(CC=C(C)C)c1O was run?
Answer: -4.39%

Question: How did the inhibition turn out when COc1ccccc1NS(=O)(=O)c1cc(NC(=O)c2[nH]c(C)c(C(C)=O)c2C)ccc1N1CCOCC1 was run?
Answer: -14.8%

Question: For CCOC1=C2CN(S(=O)(=O)c3ccc(C)cc3)[C@H](c3ccc(CC)cc3)C[C@@H]2N(S(=O)(=O)c2ccc(C)cc2)[C@H](c2ccccc2)C1, which inhibition is on record?
Answer: 35.4% (active)

Question: For CCOc1ccc(/C=C/C(O)=C2/C(=O)NC3(C)CC2c2ccccc2O3)cc1OC (stereo not given), which inhibition is on record?
Answer: 39% (active)

Question: How did the inhibition turn out when CCc1c(C)nc2ncnn2c1NCCc1ccc(Cl)cc1 was run?
Answer: 25.9%

Question: Which inhibition does the source give for Cn1nnnc1Sc1ncnc2scc(-c3ccccc3)c12 here?
Answer: 2.99%

Question: COc1ccccc1N1CCN(C(=O)CSc2nnc3n2C(C)(C)Cc2ccccc2-3)CC1 was tested. Which inhibition did it give?
Answer: 27.2%

Question: CC(=O)Nc1ccc(S(=O)(=O)Oc2ccccc2N2CCCCC2)cc1 was tested. Which inhibition did it give?
Answer: 0.67%
